Data reported in publication PMC7862700, “An all-to-all approach to the identification of sequence-specific readers for epigenetic DNA modifications on cytosine”.

How the values were obtained:
Assay in all cases: DAPPL (digital affinity profiling via proximity ligation, sequencing); 10 mM Tris-HCl pH 7.5, 50 mM NaCl, 1 mM DTT, 4% glycerol, room temperature, 30 min; GST-TFs on glutathione beads, 16-mer random dsDNA library, 0.1% formaldehyde crosslink after washing; high values mean tight binding
FLI1 = target: T1, FLI1 (Homo sapiens, UniProt Q01543 1-452); settings: protein: recombinant; tags: N-terminal GST; dsDNA, one strand shown
T1 sequence: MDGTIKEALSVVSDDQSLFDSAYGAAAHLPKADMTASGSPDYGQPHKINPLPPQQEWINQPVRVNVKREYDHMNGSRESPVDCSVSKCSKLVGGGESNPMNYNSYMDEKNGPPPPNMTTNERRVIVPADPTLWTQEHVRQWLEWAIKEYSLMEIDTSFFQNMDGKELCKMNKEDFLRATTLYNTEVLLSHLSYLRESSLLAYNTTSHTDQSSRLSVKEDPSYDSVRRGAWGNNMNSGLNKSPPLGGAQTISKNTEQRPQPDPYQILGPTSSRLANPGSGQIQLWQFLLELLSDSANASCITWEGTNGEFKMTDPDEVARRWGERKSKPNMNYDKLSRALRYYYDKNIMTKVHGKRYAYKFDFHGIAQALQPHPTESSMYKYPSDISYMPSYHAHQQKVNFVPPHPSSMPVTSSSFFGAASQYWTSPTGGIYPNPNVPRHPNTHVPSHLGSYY
Outline: (§1)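 A tag-only sample was pooled with DNA-barcoded human transcription factors that had been expressed in yeast as GST fusions and captured on glutathione beads. The pools were incubated for 30 min at room temperature with 200 nmole of a random double-stranded 16-mer DNA library in Tris/NaCl/DTT/glycerol buffer, then washed, crosslinked with 0.1% formaldehyde, proximity-ligated (BsaI/T4 ligase, 1 h, 37 °C), PCR-amplified and sequenced on an Illumina NextSeq500. Binding signal is each hexamer's read frequency for a factor divided by its frequency for the tag-only sample.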

ELK1 = target: T2, ELK1 (Homo sapiens, UniProt P19419 1-428); settings: protein: recombinant; tags: N-terminal GST; dsDNA, one strand shown
T2 sequence: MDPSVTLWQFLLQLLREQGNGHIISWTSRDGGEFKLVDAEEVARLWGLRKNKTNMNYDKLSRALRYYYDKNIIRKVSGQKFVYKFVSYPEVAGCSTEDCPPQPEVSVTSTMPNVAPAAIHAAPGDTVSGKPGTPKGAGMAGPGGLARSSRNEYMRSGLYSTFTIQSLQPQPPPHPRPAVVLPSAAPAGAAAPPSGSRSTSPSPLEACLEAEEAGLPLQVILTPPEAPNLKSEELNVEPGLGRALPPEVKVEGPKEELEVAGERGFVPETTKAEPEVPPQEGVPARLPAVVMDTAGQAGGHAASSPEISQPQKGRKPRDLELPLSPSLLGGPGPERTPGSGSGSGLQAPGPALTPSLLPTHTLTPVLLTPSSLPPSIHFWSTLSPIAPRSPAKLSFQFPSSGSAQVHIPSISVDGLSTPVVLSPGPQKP
Outline: as §1

GABPA = target: T3, GABPA (Homo sapiens, UniProt Q06546 1-454); settings: protein: recombinant; tags: N-terminal GST; dsDNA, one strand shown
T3 sequence: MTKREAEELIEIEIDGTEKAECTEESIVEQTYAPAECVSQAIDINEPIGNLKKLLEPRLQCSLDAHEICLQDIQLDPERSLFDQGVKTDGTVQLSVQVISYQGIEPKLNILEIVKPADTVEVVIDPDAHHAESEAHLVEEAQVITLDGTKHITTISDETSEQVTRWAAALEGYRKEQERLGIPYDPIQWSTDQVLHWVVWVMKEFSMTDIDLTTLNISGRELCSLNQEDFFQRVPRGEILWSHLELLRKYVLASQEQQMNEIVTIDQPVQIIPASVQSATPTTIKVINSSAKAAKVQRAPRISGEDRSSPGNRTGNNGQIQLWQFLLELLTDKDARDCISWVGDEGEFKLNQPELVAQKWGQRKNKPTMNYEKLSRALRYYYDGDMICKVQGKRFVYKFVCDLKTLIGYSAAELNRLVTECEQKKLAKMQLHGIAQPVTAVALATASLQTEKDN
Outline: as §1

ERG = target: T4, ERG (Homo sapiens, UniProt P11308 1-479); settings: protein: recombinant; tags: N-terminal GST; dsDNA, one strand shown
T4 sequence: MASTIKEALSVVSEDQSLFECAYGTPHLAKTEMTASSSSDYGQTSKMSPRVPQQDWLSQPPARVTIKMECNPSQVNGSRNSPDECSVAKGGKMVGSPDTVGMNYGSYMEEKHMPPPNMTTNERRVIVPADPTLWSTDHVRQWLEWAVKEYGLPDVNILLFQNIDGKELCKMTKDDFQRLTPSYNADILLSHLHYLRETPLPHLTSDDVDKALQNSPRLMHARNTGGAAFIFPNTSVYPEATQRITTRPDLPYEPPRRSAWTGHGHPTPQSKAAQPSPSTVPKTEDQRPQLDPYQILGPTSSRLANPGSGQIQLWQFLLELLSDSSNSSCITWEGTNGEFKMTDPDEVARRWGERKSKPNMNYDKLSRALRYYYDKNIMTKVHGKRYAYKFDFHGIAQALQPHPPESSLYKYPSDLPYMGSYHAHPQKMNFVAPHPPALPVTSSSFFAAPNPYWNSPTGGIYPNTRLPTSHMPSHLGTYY
Outline: as §1

ELF1 = ELF1 (Homo sapiens, UniProt P32519 1-619); settings: protein: recombinant; tags: N-terminal GST; dsDNA, one strand shown
Outline: as §1

EHF = target: T5, EHF (Homo sapiens, UniProt Q9NZC4 1-300); settings: protein: recombinant; tags: N-terminal GST; dsDNA, one strand shown
T5 sequence: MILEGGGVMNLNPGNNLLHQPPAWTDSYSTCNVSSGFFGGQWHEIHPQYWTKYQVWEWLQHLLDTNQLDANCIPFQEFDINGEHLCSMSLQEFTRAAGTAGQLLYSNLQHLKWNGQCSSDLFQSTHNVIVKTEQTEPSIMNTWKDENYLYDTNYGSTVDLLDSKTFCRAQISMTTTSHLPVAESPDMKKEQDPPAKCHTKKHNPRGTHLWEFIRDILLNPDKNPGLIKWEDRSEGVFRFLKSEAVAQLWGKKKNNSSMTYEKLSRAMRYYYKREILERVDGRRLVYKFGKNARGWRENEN
Outline: as §1

SPI1 = SPI1 (Homo sapiens, UniProt P17947 1-270); settings: protein: recombinant; tags: N-terminal GST; dsDNA, one strand shown
Outline: as §1

SPIB = SPIB (Homo sapiens, UniProt Q01892 1-262); settings: protein: recombinant; tags: N-terminal GST; dsDNA, one strand shown
Outline: as §1

ELK3 = target: T6, ELK3 (Homo sapiens, UniProt P41970 1-407); settings: protein: recombinant; tags: N-terminal GST; dsDNA, one strand shown
T6 sequence: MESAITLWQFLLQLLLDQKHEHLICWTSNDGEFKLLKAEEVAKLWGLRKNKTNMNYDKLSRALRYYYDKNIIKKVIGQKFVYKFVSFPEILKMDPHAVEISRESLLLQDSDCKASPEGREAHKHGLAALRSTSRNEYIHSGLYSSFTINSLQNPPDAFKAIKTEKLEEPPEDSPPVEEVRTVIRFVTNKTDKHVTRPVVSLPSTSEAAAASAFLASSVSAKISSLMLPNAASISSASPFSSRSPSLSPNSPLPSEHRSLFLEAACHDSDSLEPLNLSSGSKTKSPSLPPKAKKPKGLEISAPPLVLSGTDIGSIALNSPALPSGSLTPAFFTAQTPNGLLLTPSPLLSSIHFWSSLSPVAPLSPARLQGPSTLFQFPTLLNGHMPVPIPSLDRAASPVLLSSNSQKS
Outline: as §1

FEV = target: T7, FEV (Homo sapiens, UniProt Q99581 1-238); settings: protein: recombinant; tags: N-terminal GST; dsDNA, one strand shown
T7 sequence: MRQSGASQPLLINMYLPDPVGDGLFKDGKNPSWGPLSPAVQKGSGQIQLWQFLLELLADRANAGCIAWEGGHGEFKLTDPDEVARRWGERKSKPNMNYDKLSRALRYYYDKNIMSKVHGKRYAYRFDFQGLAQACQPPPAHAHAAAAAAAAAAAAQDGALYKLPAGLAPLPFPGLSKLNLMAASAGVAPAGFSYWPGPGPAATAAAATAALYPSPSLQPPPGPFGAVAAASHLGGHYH
Outline: as §1

ETV5 = ETV5 (Homo sapiens, UniProt P41161 1-510); settings: protein: recombinant; tags: N-terminal GST; dsDNA, one strand shown
Outline: as §1

HSF1 = HSF1 (Homo sapiens, UniProt Q00613 1-529); settings: protein: recombinant; tags: N-terminal GST; chain copies: 3; dsDNA, one strand shown
Outline: as §1

SPIC = target: T8, SPIC (Homo sapiens, UniProt Q8N5J4 1-248); settings: protein: recombinant; tags: N-terminal GST; dsDNA, one strand shown
T8 sequence: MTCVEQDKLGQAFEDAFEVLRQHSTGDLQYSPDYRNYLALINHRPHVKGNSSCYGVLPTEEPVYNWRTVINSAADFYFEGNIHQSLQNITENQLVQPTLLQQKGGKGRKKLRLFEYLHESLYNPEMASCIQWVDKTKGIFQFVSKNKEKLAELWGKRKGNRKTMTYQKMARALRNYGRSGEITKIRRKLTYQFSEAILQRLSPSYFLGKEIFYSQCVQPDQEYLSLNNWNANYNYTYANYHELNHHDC
Outline: as §1

ELF4 = ELF4 (Homo sapiens, UniProt Q99607 1-663); settings: protein: recombinant; tags: N-terminal GST; dsDNA, one strand shown
Outline: as §1

ELK4 = target: T9, ELK4 (Homo sapiens, UniProt P28324-2 1-405); settings: protein: recombinant; tags: N-terminal GST; dsDNA, one strand shown
T9 sequence: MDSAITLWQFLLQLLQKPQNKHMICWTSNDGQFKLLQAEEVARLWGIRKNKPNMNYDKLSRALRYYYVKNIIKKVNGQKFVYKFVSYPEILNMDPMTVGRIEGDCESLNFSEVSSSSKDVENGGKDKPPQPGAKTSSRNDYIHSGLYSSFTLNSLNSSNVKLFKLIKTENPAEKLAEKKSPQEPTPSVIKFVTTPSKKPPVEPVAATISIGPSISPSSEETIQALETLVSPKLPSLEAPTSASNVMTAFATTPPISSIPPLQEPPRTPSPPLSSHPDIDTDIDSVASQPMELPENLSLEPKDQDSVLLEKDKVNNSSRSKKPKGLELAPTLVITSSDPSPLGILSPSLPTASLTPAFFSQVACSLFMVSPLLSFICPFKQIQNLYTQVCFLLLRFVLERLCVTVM
Outline: as §1

ETV2 = target: T10, ETV2 (Homo sapiens, UniProt O00321 1-342); settings: protein: recombinant; tags: N-terminal GST; dsDNA, one strand shown
T10 sequence: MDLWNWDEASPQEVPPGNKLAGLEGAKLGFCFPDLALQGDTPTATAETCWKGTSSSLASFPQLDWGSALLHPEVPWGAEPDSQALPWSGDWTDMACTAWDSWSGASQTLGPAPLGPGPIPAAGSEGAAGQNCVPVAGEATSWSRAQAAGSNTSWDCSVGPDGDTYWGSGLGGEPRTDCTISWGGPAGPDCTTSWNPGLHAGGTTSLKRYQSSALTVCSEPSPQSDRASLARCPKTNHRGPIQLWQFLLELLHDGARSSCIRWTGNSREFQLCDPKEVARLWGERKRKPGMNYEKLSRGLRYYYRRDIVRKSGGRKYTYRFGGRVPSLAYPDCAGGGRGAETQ
Outline: as §1

ELF3 = target: T11, ELF3 (Homo sapiens, UniProt P78545 1-371); settings: protein: recombinant; tags: N-terminal GST; dsDNA, one strand shown
T11 sequence: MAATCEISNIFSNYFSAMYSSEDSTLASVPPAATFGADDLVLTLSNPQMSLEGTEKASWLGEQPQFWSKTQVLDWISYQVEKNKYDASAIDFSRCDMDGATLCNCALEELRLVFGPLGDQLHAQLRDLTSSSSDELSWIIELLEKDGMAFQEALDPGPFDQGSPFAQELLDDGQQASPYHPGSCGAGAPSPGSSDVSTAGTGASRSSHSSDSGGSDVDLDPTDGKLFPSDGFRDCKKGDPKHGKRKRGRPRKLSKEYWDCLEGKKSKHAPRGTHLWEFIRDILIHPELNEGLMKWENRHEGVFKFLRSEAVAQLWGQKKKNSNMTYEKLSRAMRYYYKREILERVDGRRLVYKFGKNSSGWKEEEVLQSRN
Outline: as §1

CRX = CRX (Homo sapiens, UniProt O43186 1-299); settings: protein: recombinant; tags: N-terminal GST; dsDNA, one strand shown
Outline: as §1

ETV1 = ETV1 (Homo sapiens, UniProt P50549 1-477); settings: protein: recombinant; tags: N-terminal GST; dsDNA, one strand shown
Outline: as §1

Chain of SPIB (Q01892 whole entry): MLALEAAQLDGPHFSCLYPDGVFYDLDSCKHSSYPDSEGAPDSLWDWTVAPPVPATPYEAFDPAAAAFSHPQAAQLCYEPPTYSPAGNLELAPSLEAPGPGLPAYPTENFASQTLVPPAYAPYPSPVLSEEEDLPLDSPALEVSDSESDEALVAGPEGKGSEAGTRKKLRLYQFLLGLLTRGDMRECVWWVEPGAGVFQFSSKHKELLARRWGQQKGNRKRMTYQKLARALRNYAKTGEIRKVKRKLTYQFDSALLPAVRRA
Chain of ELF1 (P32519 whole entry): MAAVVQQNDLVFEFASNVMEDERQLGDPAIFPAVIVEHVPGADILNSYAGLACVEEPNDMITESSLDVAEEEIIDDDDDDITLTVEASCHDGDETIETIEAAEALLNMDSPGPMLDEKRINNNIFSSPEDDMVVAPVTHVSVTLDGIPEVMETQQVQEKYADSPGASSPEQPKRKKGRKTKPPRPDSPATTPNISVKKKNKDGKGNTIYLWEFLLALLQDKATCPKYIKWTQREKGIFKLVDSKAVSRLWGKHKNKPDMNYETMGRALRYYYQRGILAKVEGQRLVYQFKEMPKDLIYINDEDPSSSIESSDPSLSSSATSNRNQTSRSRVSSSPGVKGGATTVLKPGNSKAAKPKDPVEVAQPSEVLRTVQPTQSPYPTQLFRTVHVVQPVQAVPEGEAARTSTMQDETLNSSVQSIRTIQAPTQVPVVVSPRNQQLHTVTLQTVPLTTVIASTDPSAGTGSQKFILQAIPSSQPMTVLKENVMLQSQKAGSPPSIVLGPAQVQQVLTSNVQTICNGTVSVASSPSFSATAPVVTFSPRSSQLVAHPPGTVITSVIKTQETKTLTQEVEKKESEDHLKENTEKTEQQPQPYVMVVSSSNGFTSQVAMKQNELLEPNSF
Chain of HSF1 (Q00613 whole entry): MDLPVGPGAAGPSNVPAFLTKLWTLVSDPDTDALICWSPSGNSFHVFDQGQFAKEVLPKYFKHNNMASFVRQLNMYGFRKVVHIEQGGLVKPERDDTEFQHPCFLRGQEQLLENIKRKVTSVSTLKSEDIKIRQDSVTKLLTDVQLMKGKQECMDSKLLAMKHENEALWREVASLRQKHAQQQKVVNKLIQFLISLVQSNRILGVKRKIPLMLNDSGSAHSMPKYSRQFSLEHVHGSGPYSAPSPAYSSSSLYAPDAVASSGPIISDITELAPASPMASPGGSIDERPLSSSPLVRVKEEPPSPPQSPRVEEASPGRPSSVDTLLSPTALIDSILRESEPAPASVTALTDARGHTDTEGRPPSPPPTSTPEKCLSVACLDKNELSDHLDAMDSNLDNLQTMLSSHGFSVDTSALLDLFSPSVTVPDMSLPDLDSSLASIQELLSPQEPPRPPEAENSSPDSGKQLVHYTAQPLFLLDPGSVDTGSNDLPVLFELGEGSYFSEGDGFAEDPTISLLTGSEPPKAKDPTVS
Chain of ELF4 (Q99607 whole entry): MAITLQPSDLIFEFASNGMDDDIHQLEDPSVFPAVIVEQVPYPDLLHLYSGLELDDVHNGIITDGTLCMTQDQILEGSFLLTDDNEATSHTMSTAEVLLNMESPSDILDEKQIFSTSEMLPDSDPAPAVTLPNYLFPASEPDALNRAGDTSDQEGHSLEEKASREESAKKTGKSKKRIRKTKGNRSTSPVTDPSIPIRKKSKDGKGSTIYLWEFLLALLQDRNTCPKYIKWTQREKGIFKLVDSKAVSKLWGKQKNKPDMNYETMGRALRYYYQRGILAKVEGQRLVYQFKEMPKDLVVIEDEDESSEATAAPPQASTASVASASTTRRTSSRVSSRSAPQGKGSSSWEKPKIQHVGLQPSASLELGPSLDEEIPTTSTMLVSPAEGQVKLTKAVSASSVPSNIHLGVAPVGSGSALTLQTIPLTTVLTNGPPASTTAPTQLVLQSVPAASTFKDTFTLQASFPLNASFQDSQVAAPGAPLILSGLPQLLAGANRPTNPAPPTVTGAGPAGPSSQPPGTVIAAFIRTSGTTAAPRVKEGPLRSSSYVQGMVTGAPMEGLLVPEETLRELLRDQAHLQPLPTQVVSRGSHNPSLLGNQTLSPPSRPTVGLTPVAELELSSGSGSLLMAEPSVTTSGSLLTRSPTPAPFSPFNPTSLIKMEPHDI
Chain of ETV5 (P41161 whole entry): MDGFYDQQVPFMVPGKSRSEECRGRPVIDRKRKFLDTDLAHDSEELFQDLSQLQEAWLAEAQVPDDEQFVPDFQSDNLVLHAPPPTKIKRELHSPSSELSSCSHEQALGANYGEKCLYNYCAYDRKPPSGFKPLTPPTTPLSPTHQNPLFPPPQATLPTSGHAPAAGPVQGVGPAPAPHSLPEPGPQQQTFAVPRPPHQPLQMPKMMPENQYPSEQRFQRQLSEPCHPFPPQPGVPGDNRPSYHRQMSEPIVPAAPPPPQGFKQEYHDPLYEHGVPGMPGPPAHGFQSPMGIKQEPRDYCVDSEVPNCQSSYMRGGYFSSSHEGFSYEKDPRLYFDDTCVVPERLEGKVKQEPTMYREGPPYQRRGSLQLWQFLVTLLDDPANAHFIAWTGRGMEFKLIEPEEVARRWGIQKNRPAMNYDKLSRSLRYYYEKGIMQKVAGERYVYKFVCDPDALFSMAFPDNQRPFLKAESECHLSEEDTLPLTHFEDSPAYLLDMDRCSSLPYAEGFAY
Chain of ETV1 (P50549 whole entry): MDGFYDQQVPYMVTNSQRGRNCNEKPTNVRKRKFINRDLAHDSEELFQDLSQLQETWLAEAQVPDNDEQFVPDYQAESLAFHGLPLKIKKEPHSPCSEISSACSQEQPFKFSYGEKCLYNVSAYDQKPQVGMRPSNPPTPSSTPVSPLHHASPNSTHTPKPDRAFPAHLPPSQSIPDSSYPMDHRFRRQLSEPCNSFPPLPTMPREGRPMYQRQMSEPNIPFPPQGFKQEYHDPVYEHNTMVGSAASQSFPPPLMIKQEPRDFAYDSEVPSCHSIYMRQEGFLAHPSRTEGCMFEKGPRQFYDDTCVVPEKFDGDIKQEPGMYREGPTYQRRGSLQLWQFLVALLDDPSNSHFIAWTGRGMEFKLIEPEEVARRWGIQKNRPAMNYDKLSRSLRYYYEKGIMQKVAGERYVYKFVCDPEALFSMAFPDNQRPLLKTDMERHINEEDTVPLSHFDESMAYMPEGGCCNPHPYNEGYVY
Chain of CRX (O43186 whole entry): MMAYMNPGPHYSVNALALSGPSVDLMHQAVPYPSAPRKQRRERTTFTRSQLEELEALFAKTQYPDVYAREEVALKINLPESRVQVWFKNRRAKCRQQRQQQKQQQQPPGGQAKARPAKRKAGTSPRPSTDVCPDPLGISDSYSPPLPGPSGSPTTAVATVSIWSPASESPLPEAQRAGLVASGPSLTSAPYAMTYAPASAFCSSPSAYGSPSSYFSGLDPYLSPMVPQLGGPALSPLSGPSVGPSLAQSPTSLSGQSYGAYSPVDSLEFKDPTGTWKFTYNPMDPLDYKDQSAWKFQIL

With CCTTGG the binding signal (FLI1) was 1.28 fold enrichment (6-mer frequency, TF over GST control), the binding signal (ELK1) was 1.41 fold enrichment (6-mer frequency, TF over GST control) and the binding signal (GABPA) was 1.34 fold enrichment (6-mer frequency, TF over GST control). The binding signal (ERG) was 1.28 fold enrichment (6-mer frequency, TF over GST control), the binding signal (ELF1) was 1.28 fold enrichment (6-mer frequency, TF over GST control) and the binding signal (EHF) was 1.37 fold enrichment (6-mer frequency, TF over GST control). The binding signal (SPI1) was 1.24 fold enrichment (6-mer frequency, TF over GST control), the binding signal (SPIB) was 1.32 fold enrichment (6-mer frequency, TF over GST control) and the binding signal (ELK3) was 1.4 fold enrichment (6-mer frequency, TF over GST control). The binding signal (FEV) was 1.17 fold enrichment (6-mer frequency, TF over GST control), the binding signal (ETV5) was 1.21 fold enrichment (6-mer frequency, TF over GST control) and the binding signal (HSF1) was 1.1 fold enrichment (6-mer frequency, TF over GST control). For the same sequence, the binding signal (SPIC) was 1.23 fold enrichment (6-mer frequency, TF over GST control), the binding signal (ELF4) was 1.27 fold enrichment (6-mer frequency, TF over GST control) and the binding signal (ELK4) was 1.37 fold enrichment (6-mer frequency, TF over GST control). The binding signal (ETV2) was 1.28 fold enrichment (6-mer frequency, TF over GST control), the binding signal (ELF3) was 1.22 fold enrichment (6-mer frequency, TF over GST control) and the binding signal (CRX) was 1.09 fold enrichment (6-mer frequency, TF over GST control). For the same sequence, the binding signal (ETV1) was 1.35 fold enrichment (6-mer frequency, TF over GST control).
